Assay [1] can be described thus: Nuclear factor erythroid 2-related factor 2/antioxidant responsive element (Nrf2/ARE) small molecule agonists: qHTS cell viability counter screen in human keratinocytes (AID 1919968; active = well fitted curve in the direction sought with a large enough effect in the repeat runs; an effect the other way counts as inactive or inconclusive; note: nearly all actives have a fitted effect of over 55% in size; note: potency is the fitted concentration of half-maximal effect). In a few lines:
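In human HaCaT keratinocytes stably expressing an ARE-driven luciferase, compound exposure lasted 23 h at 37 C under 5% CO2. Viable cells are quantified with a protease-based fluorogenic reagent (CellTiter-Fluor) read 1 h after addition.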

The nature of assay [2]: Nuclear factor erythroid 2-related factor 2/antioxidant responsive element (Nrf2/ARE) small molecule agonists: luciferase reporter gene qHTS assay in human keratinocytes (AID 1919969). Note: nearly all actives have a fitted effect of over 35% in size. Note: potency is the fitted concentration of half-maximal effect.
Assay [3] has as its target Gonadotropin-releasing hormone receptor (Homo sapiens) (UniProt P30968). The assay can be described thus: Human gonadotropin-releasing hormone receptor (GnRHR) small molecule agonists, calcium flux assay in GnRHR-HEK293 cells (AID 1920063). Note: nearly all actives have a fitted effect of over 35% in size. The method, boiled down:
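Intracellular calcium rise is the read-out: engineered human GnRHR HEK293 cells, dye-loaded, are exposed to DMSO-dissolved compounds and fluorescence at Ex/Em 480/540 is tracked for 3 min.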

Assay [4] concerns the target KiSS-1 receptor (Homo sapiens) (UniProt Q969F8). The assay can be described thus: Human kisspeptin (KISS1R) small molecule agonists, calcium flux assay in KISS1R-HEK293 cells (AID 1920064; active = well fitted curve in the direction sought with a large enough effect in the repeat runs; an effect the other way counts as inactive or inconclusive). The method, boiled down: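 Concentration-response testing used 15 concentrations in triplicate on human KISS1R-expressing HEK293 cells. Calcium-dependent fluorescence (Ex/Em 480/540) was followed kinetically for 3 min after compound transfer.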

Assay [5] is described as follows: G protein-coupled receptor (GPCR) small molecule agonists, calcium flux assay: HEK293 wild type cell line counter screen (AID 1920065). The method, boiled down: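 Fluorescence intensity signals activation. After overnight (18 h) culture and a 1 h calcium dye load at 37 C, compounds are added by pin tool and the plate read at 480/540 nm for 3 min in 1 s steps.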

Assay [6] is described as follows: p53 small molecule agonists, cell-based qHTS assay with human liver microsomes (AID 1963577).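 Note: p53 response element beta-lactamase reporter cells with liver microsomes plus NADPH.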 The method, boiled down: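 Reporter activation was measured by LiveBLAzer fluorescence intensity in p53RE-bla cells, which had been exposed to compounds for 16 h at 37 C alongside 0.5 mg/mL human liver microsomes and 0.5 mg/mL NADPH (final concentrations).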
Assay [7] can be described thus: p53 small molecule agonists, cell-based qHTS assay with rat liver microsomes (AID 1963578). The method, boiled down: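 Compound in DMSO added to p53RE-bla cells 5 h post-plating; rat microsomes/NADPH 0.5 mg/mL final; 16 h, 37 C; LiveBLAzer 2 h RT.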
The nature of assay [8]: p53 small molecule agonists, cell-based qHTS assay with human liver microsomes: qHTS cell viability counter screen (AID 1963579). Note: nearly all actives have a fitted effect of over 45% in size. Note: potency is the fitted concentration of half-maximal effect. The method, boiled down: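 HLM-supplemented (0.5 mg/mL final) and NADPH-supplemented (0.5 mg/mL final) p53RE-bla cultures, 4,000 cells per well, were dosed with compounds in DMSO for 16 h at 37 C; luminescent ATP detection (CellTiter-Glo, 30 min, room temperature) quantified surviving cells.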

Assay [9] in a line: p53 small molecule agonists, cell-based qHTS assay with rat liver microsomes: qHTS cell viability counter screen (AID 1963580). Note: nearly all actives have a fitted effect of over 45% in size. Note: potency is the fitted concentration of half-maximal effect. In a few lines:
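Cytotoxicity counter screen: intracellular ATP measured by CellTiter-Glo luminescence in the same wells as the beta-lactamase reporter read, on HCT-116 p53RE-bla cells exposed 16 h at 37 C to compounds with rat liver microsomes and NADPH, each 0.5 mg/mL final.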

Assay [10] is described as follows: p53 small molecule agonists, cell-based qHTS assay (AID 1963582; active = well fitted activation curve with a large enough effect in the signal ratio in the repeat runs, not every such curve was filed as active; the % refers to the signal ratio). The method, boiled down: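 After plating, p53RE-bla cells sat 5 h in the incubator; compounds or DMSO vehicle were pinned in; a 16 h incubation at 37 C followed; FRET substrate was added and, 2 h later at RT, fluorescence was measured.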
Assay [11] deals with 5-hydroxytryptamine receptor 2A (Homo sapiens) (UniProt P28223). The assay can be described thus: 5-hydroxytryptamine receptor 2A (HTR2A) small molecule antagonists, cell-based qHTS assay (AID 1963586). Note: nearly all actives have a fitted effect of over 45% in size. Note: potency is the fitted concentration of half-maximal effect. In a few lines:
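CHO cells stably expressing human HTR2A were plated for 18 h at 37 C, then loaded with calcium dye for 1 h. Compounds were preincubated 5 min at room temperature before DOI (4 nM solution) was added. Kinetic fluorescence was read for 3 min.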

Assay [12] has the same target. The assay can be described thus: 5-hydroxytryptamine receptor 2A (HTR2A) small molecule agonists, cell-based qHTS assay (AID 1963587). Note: nearly all actives have a fitted effect of over 30% in size. The method, boiled down: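 CHO cells stably expressing human HTR2A, plated 18 h, loaded with calcium dye 1 h at 37 C. Agonist mode: compounds added and intracellular calcium fluorescence recorded kinetically for 2 min at 1 sec intervals.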

The target of assay [13] is Muscarinic acetylcholine receptor M1 (Homo sapiens) (UniProt P11229). The assay can be described thus: Cholinergic receptor muscarinic 1 (CHRM1) small molecule antagonists, cell-based qHTS assay (AID 1963588). Note: nearly all actives have a fitted effect of over 40% in size. Note: potency is the fitted concentration of half-maximal effect. The method, boiled down: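 Compounds were tested at 15 concentrations in three independent runs. Dye-loaded CHRM1-CHO cells were exposed 5 min at room temperature before stimulation by acetylcholine added at 50nM. Intracellular calcium was read kinetically on FDSS for 3 min.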
Chain of Muscarinic acetylcholine receptor M1 (Homo sapiens) (P11229 whole entry, looked up): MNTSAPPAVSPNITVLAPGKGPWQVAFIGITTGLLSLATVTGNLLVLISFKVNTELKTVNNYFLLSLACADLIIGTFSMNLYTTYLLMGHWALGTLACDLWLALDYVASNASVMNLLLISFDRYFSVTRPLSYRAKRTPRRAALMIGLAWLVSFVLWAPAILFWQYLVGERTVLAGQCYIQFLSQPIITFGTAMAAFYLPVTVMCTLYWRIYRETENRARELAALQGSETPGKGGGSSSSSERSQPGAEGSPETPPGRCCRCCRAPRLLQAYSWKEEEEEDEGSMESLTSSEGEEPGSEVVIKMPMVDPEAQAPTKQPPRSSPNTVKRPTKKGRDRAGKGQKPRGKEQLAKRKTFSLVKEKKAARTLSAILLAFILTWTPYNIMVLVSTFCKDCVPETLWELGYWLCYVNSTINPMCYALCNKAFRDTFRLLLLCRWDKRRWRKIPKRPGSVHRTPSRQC

For assay [14] the target is unchanged. The assay can be described thus: Cholinergic receptor muscarinic 1 (CHRM1) small molecule agonists, cell-based qHTS assay (AID 1963589). Note: nearly all actives have a fitted effect of over 35% in size. In a few lines: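 Fluorescent calcium dye reports M1 activation in stably transfected CHO cells. Compounds, 15 concentrations, added after 1 h dye loading at 37 C; kinetic reading at 1 sec intervals.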
A short description of assay [15]: cAMP Responsive Elements (CRE) small molecule agonists, cell-based qHTS assay (AID 1963590). The method, boiled down:
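Compound exposure lasted 3 h at 37 C/5% CO2 in CRE-bla HEK 293T cells grown in assay medium with 10% dialyzed FBS and 25 mM HEPES. Reporter signal came from LiveBLAzer B/G FRET substrate, 2 h, room temperature.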

Assay [16] is described as follows: cAMP Responsive Elements (CRE) small molecule antagonists, cell-based qHTS assay (AID 1963591; active = well fitted inhibition curve with a large enough effect in the signal ratio in the repeat runs, not every such curve was filed as active; the % refers to the signal ratio; note: potency is the fitted concentration of half-maximal effect). The method, boiled down: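 Stimulation used NKH477 at a final 0.25 uM for 3 h in compound-treated CRE-bla HEK293T cells, seeded 18 h beforehand. Reporter activity was measured with LiveBLAzer B/G FRET substrate after 2 h at room temperature.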
Assay [17] addresses Beta-2 adrenergic receptor (Homo sapiens) (UniProt P07550). The assay can be described thus: Adrenergic beta2 receptor (ADRB2) small molecule antagonists, cell-based qHTS assay (AID 1963592). Note: series mostly up to about 92 µM; nearly all actives have a fitted effect of over 50% in size. The method, boiled down: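 Assay format: CHO-ADRB2 cells, 18-20hr seeding at 37C/5% CO2, then compound plus 1nM isoproterenol agonist mix for 0.5hr RT. Homogeneous time-resolved fluorescence cAMP detection after 1hr, expressed as 665/615 nm ratio.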

For assay [18], the target named is D(2) dopamine receptor (Homo sapiens) (UniProt P14416). The assay can be described thus: Dopamine D2 receptor (DRD2) small molecule agonists, cell-based qHTS assay (AID 1963594). Note: nearly all actives have a fitted effect of over 35% in size. In a few lines: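 HEK293 cells stably expressing human DRD2, pre-treated with PDE inhibitor Ro20-1724 (0.1 mM final) and compound 10 min at room temperature, then stimulated with NKH477 (200nM […]) for 30 min. cAMP read by HTRF (665/620 nm).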
Chain of D(2) dopamine receptor (Homo sapiens) (P14416 whole entry, looked up): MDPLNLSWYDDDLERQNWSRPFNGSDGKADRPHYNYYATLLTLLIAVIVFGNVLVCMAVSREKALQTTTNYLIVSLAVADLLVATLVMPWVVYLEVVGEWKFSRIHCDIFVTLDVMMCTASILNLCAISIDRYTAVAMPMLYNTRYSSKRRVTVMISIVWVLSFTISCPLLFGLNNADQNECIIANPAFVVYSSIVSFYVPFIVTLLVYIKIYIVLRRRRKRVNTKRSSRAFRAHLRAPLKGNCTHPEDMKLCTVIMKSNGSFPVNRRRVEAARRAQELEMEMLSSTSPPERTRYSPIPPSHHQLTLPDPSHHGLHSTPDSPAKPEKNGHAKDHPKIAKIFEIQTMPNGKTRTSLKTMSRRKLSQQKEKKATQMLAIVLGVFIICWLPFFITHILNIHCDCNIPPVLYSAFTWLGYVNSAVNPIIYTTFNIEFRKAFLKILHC

Assay [19] has the same target. The assay can be described thus: Dopamine D2 receptor (DRD2) small molecule antagonists, cell-based qHTS assay (AID 1963595; active = well fitted inhibition curve with a large enough effect in the signal ratio in the repeat runs, with a control signal flat; the % refers to the signal ratio). The method, boiled down:
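HTRF cAMP read-out at 665 and 620 nm emission (340 nm excitation). Antagonist mode: compounds were tested against 12 nM quinpirole in DRD2-HEK293 cells, with 200 nM NKH477 raising cAMP and 0.1 mM Ro20-1724 blocking its breakdown.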

Assay [20] can be described thus: p53 small molecule agonists, cell-based qHTS assay: qHTS cell viability counter screen (AID 1963581). Note: nearly all actives have a fitted effect of over 45% in size. The method, boiled down: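 Luminescence from CellTiter-Glo, reflecting ATP content, serves as the cytotoxicity measure; it is taken after the 2 h reporter substrate step in HCT-116 p53RE-bla cells dosed for 16 h at 37 C.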

Values joined by “and” are separate entries in the source; they are usually repeats but may differ in a detail not shown here. Equal entries are not always repeated. Results filed as inconclusive are left out. Some structures have more than one record in an assay (separate samples or runs), and their calls can disagree. Active and inactive are the calls of the source. Unless noted, calls come from the whole dose curve.

Chain of Gonadotropin-releasing hormone receptor (Homo sapiens) (P30968 whole entry, looked up): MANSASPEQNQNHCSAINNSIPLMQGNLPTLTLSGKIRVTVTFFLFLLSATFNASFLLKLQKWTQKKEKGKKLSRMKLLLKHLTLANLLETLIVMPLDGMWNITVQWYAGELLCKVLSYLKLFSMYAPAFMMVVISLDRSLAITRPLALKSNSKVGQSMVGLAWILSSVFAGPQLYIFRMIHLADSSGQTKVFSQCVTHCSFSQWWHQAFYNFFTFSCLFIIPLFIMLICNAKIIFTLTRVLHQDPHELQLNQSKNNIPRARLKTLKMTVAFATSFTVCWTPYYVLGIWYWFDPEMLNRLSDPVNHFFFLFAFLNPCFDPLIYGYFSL
Chain of KiSS-1 receptor (Homo sapiens) (Q969F8 whole entry, looked up): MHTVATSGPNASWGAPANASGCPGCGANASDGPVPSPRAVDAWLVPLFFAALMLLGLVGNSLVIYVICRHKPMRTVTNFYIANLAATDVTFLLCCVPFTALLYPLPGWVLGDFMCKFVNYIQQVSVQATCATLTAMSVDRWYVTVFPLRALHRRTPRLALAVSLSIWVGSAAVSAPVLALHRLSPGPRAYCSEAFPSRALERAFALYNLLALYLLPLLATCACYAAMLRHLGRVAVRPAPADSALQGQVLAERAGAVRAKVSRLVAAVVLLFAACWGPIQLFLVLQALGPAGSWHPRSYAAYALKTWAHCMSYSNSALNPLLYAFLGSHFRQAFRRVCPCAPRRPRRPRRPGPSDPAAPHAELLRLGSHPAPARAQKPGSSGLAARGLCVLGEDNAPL
Chain of 5-hydroxytryptamine receptor 2A (Homo sapiens) (P28223 whole entry, looked up): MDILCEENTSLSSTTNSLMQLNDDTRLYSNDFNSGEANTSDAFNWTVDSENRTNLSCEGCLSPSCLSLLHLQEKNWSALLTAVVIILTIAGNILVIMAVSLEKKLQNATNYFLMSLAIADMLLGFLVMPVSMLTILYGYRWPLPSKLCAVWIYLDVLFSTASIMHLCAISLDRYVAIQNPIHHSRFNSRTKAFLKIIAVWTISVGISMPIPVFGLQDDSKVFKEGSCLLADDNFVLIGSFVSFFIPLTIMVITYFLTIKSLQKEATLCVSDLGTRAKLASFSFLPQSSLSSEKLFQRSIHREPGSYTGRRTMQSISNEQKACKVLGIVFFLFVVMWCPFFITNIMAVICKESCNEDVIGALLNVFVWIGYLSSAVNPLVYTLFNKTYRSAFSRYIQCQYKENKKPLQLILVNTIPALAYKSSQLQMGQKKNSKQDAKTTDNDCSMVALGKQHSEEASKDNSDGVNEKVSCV
Chain of Beta-2 adrenergic receptor (Homo sapiens) (P07550 whole entry, looked up): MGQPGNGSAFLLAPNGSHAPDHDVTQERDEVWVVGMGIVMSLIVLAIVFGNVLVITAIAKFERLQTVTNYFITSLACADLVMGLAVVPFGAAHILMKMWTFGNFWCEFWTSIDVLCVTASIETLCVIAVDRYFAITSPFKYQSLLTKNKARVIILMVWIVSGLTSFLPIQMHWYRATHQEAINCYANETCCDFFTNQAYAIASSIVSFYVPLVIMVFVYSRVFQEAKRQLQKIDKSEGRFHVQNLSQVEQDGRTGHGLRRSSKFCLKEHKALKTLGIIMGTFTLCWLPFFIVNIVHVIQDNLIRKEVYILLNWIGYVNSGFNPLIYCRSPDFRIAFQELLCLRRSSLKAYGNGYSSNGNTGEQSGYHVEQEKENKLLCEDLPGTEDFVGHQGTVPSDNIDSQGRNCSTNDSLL

As to `O=NN1CCCCCC1`, the Potency result in [1], in assay [2], in [3], in assay [4], in assay [5] and in [6] was “inactive” in each case. Moreover, the Potency result in assay [7], in assay [8], in assay [9], in [10], in assay [11] and in [12] was “inactive” each time. The Potency entry in assay [13], in assay [14], in assay [15], in assay [16], in [17] and in assay [18] was “inactive” in each case. In assay [19], the Potency entry is “inactive”.
Regarding `N#CN=C(N)N`, the Potency entry in assay [1], in assay [2], in assay [3], in [4], in [5] and in assay [6] was “inactive” in each case. Besides, the Potency entry in [7], in assay [8], in assay [20], in assay [10], in assay [11] and in [12] was “inactive” each time. The Potency result in assay [13], in [14], in [15], in assay [16], in assay [17] and in assay [18] was “inactive” each time. The Potency result in assay [19] was “inactive”.
As for `CC(C)C(C)(N)C#N` (stereo not given), the Potency result in assay [1], in assay [2], in assay [3], in assay [4], in [5] and in assay [6] was “inactive” in each case. For the same molecule, the Potency result in assay [7], in [8], in [20], in assay [10], in [11] and in assay [12] was “inactive” throughout. For the same molecule, the Potency result in assay [13], in assay [14], in [15], in assay [16], in assay [17] and in assay [18] was “inactive” each time. Further, the Potency result in assay [19] was “inactive”.
For `CC(C)Nc1ccc(Nc2ccccc2)cc1`, the Potency was 30.5 µM (active) in assay [1]; 9.65 µM (active) and 24.3 µM (active) in assay [2]; 28.8 µM (active) and 28.9 µM (active) in [8]; 36.2 µM (active) and 45.8 µM (active) in assay [9]; 11.8 µM (active) and 16.8 µM (active) in assay [11]; 11.9 µM (active) in assay [13]. Moreover, the Potency result in assay [3], in [4], in [5], in assay [6], in assay [7] and in assay [10] was “inactive” each time. Moreover, the Potency entry in [12], in assay [14] and in assay [17] was “inactive” each time.
On to `CCC1(CC)C(=O)C=CNC1=O`, for which the Potency entry in assay [1], in assay [2], in assay [3], in [4], in [5] and in assay [6] was “inactive” throughout. In addition, the Potency entry in [7], in assay [8], in assay [9], in assay [11], in assay [12] and in assay [13] was “inactive” in each case. The Potency entry in assay [14], in assay [15], in assay [16], in [17], in [18] and in assay [19] was “inactive” each time.
For `Clc1ccc(COC(Cn2ccnc2)c2ccc(Cl)cc2Cl)cc1` (stereo not given), the Potency in assay [1] was 45.3 µM (active) and 27.2 µM (active) and 13.3 µM (active); in assay [2], 22.7 µM (active) and 13.3 µM (active); in assay [8] it was 38 µM (active) and inactive; in assay [16], 50.8 µM (active). Further, the Potency entry in assay [3], in [4], in assay [5], in [6], in [7] and in [9] was “inactive” in each case. The Potency entry in assay [15] and in assay [18] was “inactive” in each case.
As to `CC(C)C1(C)N=C(c2ncccc2C(=O)O)NC1=O` (stereo not given), the Potency result in assay [1], in [2], in assay [3], in assay [4], in assay [5] and in assay [6] was “inactive” each time. Also, the Potency entry in assay [7], in assay [8], in assay [20], in assay [10], in [11] and in assay [12] was “inactive” in each case. The Potency entry in [13], in assay [14], in [15], in [16], in [17] and in [18] was “inactive” in each case. Besides, in assay [19], the Potency entry was “inactive”.
Regarding `COc1cc(OC)nc(Sc2cccc(Cl)c2C(=O)O)n1`, the Potency result in assay [1], in [2], in [3], in [4], in assay [5] and in assay [6] was “inactive” each time. In addition, the Potency entry in [7], in assay [8], in [9], in [10], in assay [11] and in [12] was “inactive” in each case. Further, the Potency entry in assay [13], in [14], in [15], in [16], in [17] and in assay [18] was “inactive” in each case. Also, the Potency entry in [19] was “inactive”.

These data come from PubChem BioAssay (Tox21).
